Assay results as given in PubChem BioAssay AID1159580 (chemical genetic matrix, 2015).
About 2,000 (36%) of roughly 5,500 compounds were called active. Not shown: some 18% with an inconclusive outcome. Rule as the data show it: active = normalized growth mostly below about 0.91 (no sharp cut-off); inconclusive = no clear call, values can overlap the other calls; inactive = mostly above about 0.92. This is one part of the list.

Assay: chemical genetic growth profiling, strain panel (AID 1159580);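 also: tested at 20 µM; growth read once vehicle control cultures reached saturation at 30 °C; 1 = growth at the plate median or of vehicle wells; lower values mean less growth of the strain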
Settings: growth OD
[1] = S. cerevisiae deletion strains, locus YHR030C, strain SLT2, stronger effect = lower value
[2] = S. cerevisiae deletion strains, locus YNL322C, strain KRE1, stronger effect = lower value
[3] = S. cerevisiae deletion strains, locus YPL055C, strain LGE1, stronger effect = lower value

Measured: normalized growth

CC(=O)c1ccc(N2C(=O)CSCC2=O)cc1
inactive: S. cerevisiae deletion strains, locus YAL013W, strain DEP1, stronger effect = lower value 0.999 | S. cerevisiae deletion strains, locus YBR229C, strain ROT2, stronger effect = lower value 0.999 | S. cerevisiae deletion strains, locus YDL101C, strain DUN1, stronger effect = lower value 1.01 | S. cerevisiae deletion strains, locus YDL134C, strain PPH21, stronger effect = lower value 0.977 | S. cerevisiae deletion strains, locus YDR150W, strain NUM1, stronger effect = lower value 0.984 | S. cerevisiae deletion strains, locus YEL061C, strain CIN8, stronger effect = lower value 1.02 | S. cerevisiae deletion strains, locus YGR078C, strain PAC10, stronger effect = lower value 1 | S. cerevisiae deletion strains, locus YGR229C, strain SMI1, stronger effect = lower value 0.972 | [1] 1.02 | S. cerevisiae deletion strains, locus YHR087W, strain rtc3, stronger effect = lower value 1 | S. cerevisiae deletion strains, locus YJR043C, strain POL32, stronger effect = lower value 0.991 | S. cerevisiae deletion strains, locus YJR075W, strain HOC1, stronger effect = lower value 1.02 | S. cerevisiae deletion strains, locus YLR039C, strain RIC1, stronger effect = lower value 0.962 | S. cerevisiae deletion strains, locus YLR058C, strain SHM2 (second series), stronger effect = lower value 0.999 | S. cerevisiae deletion strains, locus YLR085C, strain ARP6, stronger effect = lower value 1.04 | S. cerevisiae deletion strains, locus YLR262C, strain YPT6, stronger effect = lower value 0.912 | S. cerevisiae deletion strains, locus YML094W, strain GIM5, stronger effect = lower value 1.03 | S. cerevisiae deletion strains, locus YMR219W, strain ESC1, stronger effect = lower value 0.994 | S. cerevisiae deletion strains, locus YMR263W, strain SAP30, stronger effect = lower value 0.999 | S. cerevisiae deletion strains, locus YMR307W, strain GAS1, stronger effect = lower value 1.11 | S. cerevisiae deletion strains, locus YNL153C, strain GIM3, stronger effect = lower value 1.01 | S. cerevisiae deletion strains, locus YNL298W, strain CLA4 (second series), stronger effect = lower value 0.992 | [2] 0.988 | S. cerevisiae deletion strains, locus YNR030W, strain Alg12, stronger effect = lower value 0.996 | [3] 1.02 | S. cerevisiae deletion strains, locus YPL241C, strain CIN2, stronger effect = lower value 0.983 | S. cerevisiae deletion strains, locus YPR135W, strain CTF4, stronger effect = lower value 0.99 | S. cerevisiae strains, strain wild type, stronger effect = lower value 0.97

CC(O)C(C)OC(=O)[C@@H]1C[C@@H]2c3cccc4c3c(cn4C(C)C)C[C@H]2N(C)C1 (stereo partly specified)
inactive: S. cerevisiae deletion strains, locus YAL040C, strain CLN3, stronger effect = lower value 0.977 | S. cerevisiae deletion strains, locus YCL061C, strain MRC1 (second series), stronger effect = lower value 0.98 | S. cerevisiae deletion strains, locus YDR363W, strain ESC2, stronger effect = lower value 0.996 | S. cerevisiae deletion strains, locus YER002W, strain NOP16, stronger effect = lower value 1 | S. cerevisiae deletion strains, locus YNL175C, strain NOP13, stronger effect = lower value 1 | S. cerevisiae deletion strains, locus YNL197C, strain WHI3, stronger effect = lower value 0.991 | S. cerevisiae deletion strains, locus YNL224C, strain SQS1, stronger effect = lower value 1.01 | [2] 0.973 | S. cerevisiae deletion strains, locus YOR083W, strain WHI5 (second series), stronger effect = lower value 0.99 | [3] 1

C[C@@H]1CC2C3CCC4=CC(=O)C=C[C@]4(C)[C@@]3(F)[C@@H](O)C[C@]2(C)[C@@]1(O)C(=O)CO (stereo partly specified)
inactive: S. cerevisiae deletion strains, locus YAL021C, strain ccr4, stronger effect = lower value 0.96 | S. cerevisiae deletion strains, locus YAL026C, strain drs2, stronger effect = lower value 0.988 | S. cerevisiae deletion strains, locus YAL030W, strain snc1, stronger effect = lower value 0.969 | S. cerevisiae deletion strains, locus YBL061C, strain skt5, stronger effect = lower value 0.976 | S. cerevisiae deletion strains, locus YBR009C, strain hhf1, stronger effect = lower value 0.989 | S. cerevisiae deletion strains, locus YBR023C, strain chs3, stronger effect = lower value 0.999 | S. cerevisiae deletion strains, locus YBR171W, strain sec66, stronger effect = lower value 0.947 | S. cerevisiae deletion strains, locus YBR231C, strain swc5, stronger effect = lower value 0.978 | S. cerevisiae deletion strains, locus YBR279W, strain paf1, stronger effect = lower value 1 | S. cerevisiae deletion strains, locus YCL011C, strain gbp2, stronger effect = lower value 0.988 | S. cerevisiae deletion strains, locus YCL016C, strain dcc1, stronger effect = lower value 1.03 | S. cerevisiae deletion strains, locus YCL069W, strain vba3, stronger effect = lower value 0.975 | S. cerevisiae deletion strains, locus YCR088W, strain abp1, stronger effect = lower value 0.978 | S. cerevisiae deletion strains, locus YDL005C, strain med2, stronger effect = lower value 0.966 | S. cerevisiae deletion strains, locus YDL040C, strain nat1, stronger effect = lower value 0.964 | S. cerevisiae deletion strains, locus YDR001C, strain nth1, stronger effect = lower value 0.966 | S. cerevisiae deletion strains, locus YDR069C, strain doa4, stronger effect = lower value 0.96 | S. cerevisiae deletion strains, locus YDR137W, strain rgp1, stronger effect = lower value 1.02 | S. cerevisiae deletion strains, locus YDR159W, strain sac3, stronger effect = lower value 0.968 | S. cerevisiae deletion strains, locus YDR195W, strain ref2 0.948 | S. cerevisiae deletion strains, locus YDR297W, strain sur2, stronger effect = lower value 0.988 | S. cerevisiae deletion strains, locus YDR334W, strain swr1, stronger effect = lower value 0.957 | S. cerevisiae deletion strains, locus YDR335W, strain msn5, stronger effect = lower value 0.976 | S. cerevisiae deletion strains, locus YDR392W, strain spt3, stronger effect = lower value 1.06 | S. cerevisiae deletion strains, locus YEL003W, strain gim4, stronger effect = lower value 0.973 | S. cerevisiae deletion strains, locus YEL037C, strain rad23, stronger effect = lower value 0.974 | S. cerevisiae deletion strains, locus YEL061C, strain CIN8 (second series), stronger effect = lower value 0.976 | S. cerevisiae deletion strains, locus YER015W, strain faa2, stronger effect = lower value 0.995 | S. cerevisiae deletion strains, locus YER016W, strain bim1, stronger effect = lower value 1.03 | S. cerevisiae deletion strains, locus YER111C, strain swi4, stronger effect = lower value 0.971 | S. cerevisiae deletion strains, locus YER155C, strain BEM2 (second series), stronger effect = lower value 0.958 | S. cerevisiae deletion strains, locus YFR010W, strain ubp6, stronger effect = lower value 0.958 | S. cerevisiae deletion strains, locus YGL167C, strain pmr1, stronger effect = lower value 0.957 | S. cerevisiae deletion strains, locus YGL173C, strain kem1, stronger effect = lower value 0.964 | S. cerevisiae deletion strains, locus YGL227W, strain vid30, stronger effect = lower value 0.987 | S. cerevisiae deletion strains, locus YGL240W, strain doc1, stronger effect = lower value 0.966 | S. cerevisiae deletion strains, locus YGL253W, strain hxk2, stronger effect = lower value 1 | S. cerevisiae deletion strains, locus YHR013C, strain ard1, stronger effect = lower value 0.995 | S. cerevisiae deletion strains, locus YHR027C, strain rpn1, stronger effect = lower value 0.993 | [1] 1.02 | S. cerevisiae deletion strains, locus YHR079C, strain IRE1, stronger effect = lower value 1.01 | S. cerevisiae deletion strains, locus YHR142W, strain chs7, stronger effect = lower value 0.948 | S. cerevisiae deletion strains, locus YJL092W, strain hpr5, stronger effect = lower value 0.964 | S. cerevisiae deletion strains, locus YJL095W, strain BCK1 (second series), stronger effect = lower value 0.967 | S. cerevisiae deletion strains, locus YJL095W, strain BCK1, stronger effect = lower value 1.02 | S. cerevisiae deletion strains, locus YJL115W, strain asf1, stronger effect = lower value 0.976 | S. cerevisiae deletion strains, locus YJL129C, strain trk1, stronger effect = lower value 0.976 | S. cerevisiae deletion strains, locus YJL154C, strain vps35, stronger effect = lower value 0.951 | S. cerevisiae deletion strains, locus YJL164C, strain tpk1, stronger effect = lower value 1.01 | S. cerevisiae deletion strains, locus YJL166W, strain qcr8, stronger effect = lower value 0.916 | S. cerevisiae deletion strains, locus YJR066W, strain TOR1, stronger effect = lower value 0.997 | S. cerevisiae deletion strains, locus YKL160W, strain elf1, stronger effect = lower value 0.989 | S. cerevisiae deletion strains, locus YKR026C, strain gcn3, stronger effect = lower value 0.98 | S. cerevisiae deletion strains, locus YKR091W, strain srl3, stronger effect = lower value 0.961 | S. cerevisiae deletion strains, locus YLL001W, strain dnm1, stronger effect = lower value 0.911 | S. cerevisiae deletion strains, locus YLL026W, stronger effect = lower value 0.985 | S. cerevisiae deletion strains, locus YLL041C, strain sdh2, stronger effect = lower value 0.972 | S. cerevisiae deletion strains, locus YLR027C, strain aat2, stronger effect = lower value 0.976 | S. cerevisiae deletion strains, locus YLR113W, strain HOG1, stronger effect = lower value 1.03 | S. cerevisiae deletion strains, locus YLR221C, strain rsa3, stronger effect = lower value 1.02 | S. cerevisiae deletion strains, locus YLR258W, strain gsy2, stronger effect = lower value 0.987 | S. cerevisiae deletion strains, locus YLR262C, strain YPT6 (second series), stronger effect = lower value 0.943 | S. cerevisiae deletion strains, locus YLR320W, strain mms22, stronger effect = lower value 1 | S. cerevisiae deletion strains, locus YLR342W, strain FKS1, stronger effect = lower value 0.951 | S. cerevisiae deletion strains, locus YLR357W, strain rsc2, stronger effect = lower value 0.966 | S. cerevisiae deletion strains, locus YLR370C, strain arc18, stronger effect = lower value 0.996 | S. cerevisiae deletion strains, locus YLR384C, strain iki3, stronger effect = lower value 0.982 | S. cerevisiae deletion strains, locus YML120C, strain ndi1, stronger effect = lower value 0.969 | S. cerevisiae deletion strains, locus YMR058W, strain fet3, stronger effect = lower value 0.981 | S. cerevisiae deletion strains, locus YMR125W, strain sto1, stronger effect = lower value 0.951 | S. cerevisiae deletion strains, locus YMR129W, stronger effect = lower value 0.993 | S. cerevisiae deletion strains, locus YMR205C, strain PFK2, stronger effect = lower value 0.969 | S. cerevisiae deletion strains, locus YMR231W, strain pep5, stronger effect = lower value 0.96 | S. cerevisiae deletion strains, locus YNL071W, strain lat1, stronger effect = lower value 0.971 | S. cerevisiae deletion strains, locus YNL183C, strain NPR1, stronger effect = lower value 0.965 | S. cerevisiae deletion strains, locus YNL209W, strain ssb2, stronger effect = lower value 0.997 | S. cerevisiae deletion strains, locus YNL248C, strain rpa49, stronger effect = lower value 1.01 | S. cerevisiae deletion strains, locus YNL322C, strain KRE1 (second series), stronger effect = lower value 0.962 | S. cerevisiae deletion strains, locus YNR049C, strain mso1, stronger effect = lower value 0.984 | S. cerevisiae deletion strains, locus YOR001W, strain rrp6, stronger effect = lower value 0.976 | S. cerevisiae deletion strains, locus YOR070C, strain gyp1, stronger effect = lower value 0.997 | S. cerevisiae deletion strains, locus YOR080W, strain dia2, stronger effect = lower value 0.948 | S. cerevisiae deletion strains, locus YOR083W, strain WHI5, stronger effect = lower value 0.968 | S. cerevisiae deletion strains, locus YOR106W, strain vam3, stronger effect = lower value 0.933 | S. cerevisiae deletion strains, locus YOR231W, strain MKK1, stronger effect = lower value 1.01 | S. cerevisiae deletion strains, locus YOR265W, strain rbl2, stronger effect = lower value 0.986 | S. cerevisiae deletion strains, locus YOR270C, strain vph1, stronger effect = lower value 0.955 | S. cerevisiae deletion strains, locus YOR290C, strain snf2, stronger effect = lower value 1.02 | S. cerevisiae deletion strains, locus YPL051W, strain arl3, stronger effect = lower value 1.01 | S. cerevisiae deletion strains, locus YPL078C, strain atp4, stronger effect = lower value 0.928 | S. cerevisiae deletion strains, locus YPL106C, strain sse1, stronger effect = lower value 0.981 | S. cerevisiae deletion strains, locus YPL240C, strain hsp82, stronger effect = lower value 0.98 | S. cerevisiae deletion strains, locus YPL256C, strain CLN2, stronger effect = lower value 1.01
